Data published in PubChem BioAssay (Tox21).
Records with an inconclusive call do not appear. Active and inactive are the calls of the source. Unless noted, calls come from the whole dose curve; as a rule, active = well fitted curve in the direction sought with a large enough effect in the repeat runs; inconclusive = weak or mixed curves; inactive = no such curve, though single readings can be large; an effect the other way counts as inactive or inconclusive.

Columns and labels:
[1] = qHTS assay to identify small molecule agonists of the peroxisome proliferator-activated receptor delta (PPARd) signaling pathway - cell viability counter screen (AID 743211); note: nearly all actives have a fitted effect of over 55% in size; note: potency is the fitted concentration of half-maximal effect
In short: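 qHTS cell viability: PPARd-bla HEK293H; 17 h cpd, 37C; CellTiter-Glo, luminescence at 30 min RT.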

[2] = qHTS assay to identify small molecule antagonists of the peroxisome proliferator-activated receptor delta (PPARd) signaling pathway - cell viability counter screen (AID 743213); note: nearly all actives have a fitted effect of over 50% in size; note: potency is the fitted concentration of half-maximal effect
In short: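 Luminescence from CellTiter-Glo, added after the bla read and incubated 30 min at room temperature, gives viability of HEK293H PPARd-bla cells exposed to compounds for 17 h at 37 C with 300 nM L165041.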

[3] = qHTS assay to identify small molecule agonists of the farnesoid-X-receptor (FXR) signaling pathway - cell viability counter screen (AID 743218); note: nearly all actives have a fitted effect of over 45% in size; note: potency is the fitted concentration of half-maximal effect
In short: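 Cells were seeded, left 5 h at 37 C and 5% CO2, then dosed with compound in DMSO for 16 h. After the beta-lactamase FRET read, CellTiter-Glo was added and luminescence measured 30 min later.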

[4] = qHTS assay to identify small molecule agonists of the vitamin D receptor (VDR) signaling pathway - cell viability counter screen (AID 743224); note: nearly all actives have a fitted effect of over 50% in size; note: potency is the fitted concentration of half-maximal effect
In short: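 Cells: VDR-bla, 2,000/well, settled 4 h. Treatment: compounds in DMSO, 16 h, 37C/5% CO2. Readout: CellTiter-Glo luminescence after 30 min RT.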

[5] = qHTS assay to identify small molecule antagonists of the vitamin D receptor (VDR) signaling pathway - cell viability counter screen (AID 743225); note: nearly all actives have a fitted effect of over 50% in size; note: potency is the fitted concentration of half-maximal effect
In short: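 Parallel cytotoxicity test: VDR-UAS-bla HEK 293T, 3 nM (final) 1-alpha,25-dihydroxyvitamin D3 with test compound, 16 h, 37C. Endpoint is CellTiter-Glo luminescence in the same wells.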

[6] = qHTS assay to identify small molecule agonists of the NFkB signaling pathway - cell viability counter screen (AID 1159515; calls by dose curve; note: nearly all actives have a fitted effect of over 55% in size; note: potency is the fitted concentration of half-maximal effect)
In short: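 Cells are seeded (2,000 NFkB-bla ME-180 per well), rested overnight, and dosed with DMSO-dissolved compounds for 5 hr at 37 C. Viability is then read by CellTiter-Glo luminescence after 30 min at room temperature.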

[7] = qHTS assay to identify small molecule agonists of the endoplasmic reticulum stress response signaling pathway - cell viability counter screen (AID 1159517; calls by dose curve; note: nearly all actives have a fitted effect of over 50% in size; note: potency is the fitted concentration of half-maximal effect)
In short: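 After overnight attachment, ESRE-bla HeLa cells were treated with Tox21 library compounds for 5 hr. CellTiter-Glo luminescence, read 30 min post-addition at room temperature, reported viability.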

[8] = qHTS assay to identify small molecule antagonists of the retinoid-related orphan receptor gamma (ROR-gamma) signaling pathway - cell viability counter screen (AID 1159520); note: nearly all actives have a fitted effect of over 50% in size; note: potency is the fitted concentration of half-maximal effect
In short: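 Cytotoxicity was read from cellular ATP (CellTiter-Glo luminescence) after 16 hr at 37 C with 1 uM doxycycline induction. The inducer was added 2 hr after compound transfer to Tet-on ROR gamma CHO cells.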

[9] = molecular target: Nuclear receptor ROR-gamma (Homo sapiens) (UniProt P51449); test: qHTS assay to identify small molecule antagonists of the retinoid-related orphan receptor gamma (ROR-gamma) signaling pathway (AID 1159521; note: nearly all actives have a fitted effect of over 50% in size; note: potency is the fitted concentration of half-maximal effect)
In short: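 Decreased RORE-driven luciferase luminescence indicates antagonism. Tet-on RORγ CHO cells received compound, then 1 uM final doxycycline 2 h later; signal read after 16 h incubation.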

[10] = qHTS assay to identify small molecule agonists of the AP-1 signaling pathway - cell viability counter screen (AID 1159525; calls by dose curve; note: nearly all actives have a fitted effect of over 55% in size; note: potency is the fitted concentration of half-maximal effect)
In short: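 Intracellular ATP by Cell Titer Glo luminescence (30 min, RT) in the same ME-180 AP-1-bla wells after the 5 h compound exposure at 37 °C. Normalised to tetra n-octyl ammonium bromide and DMSO controls.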

[11] = molecular target: Peroxisome proliferator-activated receptor delta (Homo sapiens) (UniProt Q03181); test: qHTS assay to identify small molecule agonists of the peroxisome proliferator-activated receptor delta (PPARd) signaling pathway (AID 743212; calls by dose curve; note: potency is the fitted concentration of half-maximal effect)
In short: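 Steps: seed PPARd-bla HEK293H cells; incubate 5 h, 37 C, 5% CO2; add compounds in DMSO; incubate, 37 C; add LiveBLAzer B/G FRET substrate; hold 2 h at room temperature; measure fluorescence.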

[12] = molecular target: Peroxisome proliferator-activated receptor delta (Homo sapiens) (UniProt Q03181); test: qHTS assay to identify small molecule antagonists of the peroxisome proliferator-activated receptor delta (PPARd) signaling pathway (AID 743215; active = well fitted inhibition curve with a large enough effect in the signal ratio in the repeat runs, not every such curve was filed as active; the % refers to the signal ratio;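 note: cells stimulated with agonist L165041 at 300 nM final during compound exposure; series mostly up to about 62 µM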)
In short: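 Cells: HEK293H with a UAS-driven beta-lactamase reporter responsive to PPARd. Compounds were co-added with L165041 (300 nM, final) and incubated 17 h at 37 C before a 2 h room-temperature FRET substrate step and fluorescence reading.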

[13] = qHTS assay to identify small molecule antagonists of the farnesoid-X-receptor (FXR) signaling pathway - cell viability counter screen (AID 743221; active = well fitted cell-killing curve with a large enough effect in the repeat runs, not every such curve was filed as active; note: nearly all actives have a fitted effect of over 50% in size; note: potency is the fitted concentration of half-maximal effect)
In short: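 After a 5 h settling period, FXR-bla HEK 293T cells receive compound and chenodeoxycholic acid (50 uM final) and incubate 16 h at 37 C; CellTiter-Glo luminescence, read after 30 min at room temperature, reports cell viability.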

[14] = qHTS assay to identify small molecule agonists of the AP-1 signaling pathway (AID 1159526; calls by dose curve)
[15] = molecular target: Vitamin D3 receptor (Homo sapiens) (UniProt P11473); test: qHTS assay to identify small molecule antagonists of the vitamin D receptor (VDR) signaling pathway (AID 743223; active = well fitted inhibition curve with a large enough effect in the signal ratio in the repeat runs, not every such curve was filed as active; the % refers to the signal ratio; note: potency is the fitted concentration of half-maximal effect)
In short: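 Reporter line VDR-bla; stimulus 1alpha,25-(OH)2 vitamin D3, 3 nM final; compound co-addition, 16 h 37C/5% CO2; LiveBLAzer B/G substrate 2 h RT; fluorescence intensity.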

[16] = molecular target: Bile acid receptor (Homo sapiens) (UniProt Q96RI1); test: qHTS assay to identify small molecule agonists of the farnesoid-X-receptor (FXR) signaling pathway (AID 743220; active = well fitted activation curve with a large enough effect in the signal ratio in the repeat runs, not every such curve was filed as active; the % refers to the signal ratio)
In short: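 FXR-UAS-bla HEK 293T cells carrying a UAS-driven beta-lactamase reporter were plated for 5 h at 37C/5% CO2, then exposed to DMSO-dissolved Tox21 10K compounds for 16 h at 37C. A LiveBLAzer B/G FRET substrate was loaded for 2 h at room temperature before fluorescence reading.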

[17] = molecular target: Retinoic acid receptor RXR-alpha (Homo sapiens) (UniProt P19793); test: qHTS assay to identify small molecule agonists of the RXR signaling pathway (AID 1159527; calls by dose curve; note: nearly all actives have a fitted effect of over 35% in size)
In short: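 16 hr incubation of compound-treated RXR-alpha-UAS-bla HEK 293T cells (2% charcoal-stripped FBS, 37 C) preceded a 2 hr room-temperature LiveBLAzer FRET substrate step and blue/green fluorescence measurement.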

[18] = molecular target: Vitamin D3 receptor (Homo sapiens) (UniProt P11473); test: qHTS assay to identify small molecule agonists of the vitamin D receptor (VDR) signaling pathway (AID 743222; calls by dose curve)
In short: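 Cells carrying a VDR-driven beta-lactamase reporter are seeded at 2,000 per well and rested 4 h. Compounds in DMSO are added for 16 h at 37C, and FRET substrate fluorescence is measured after 2 h at room temperature.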

[19] = molecular target: Bile acid receptor (Homo sapiens) (UniProt Q96RI1); test: qHTS assay to identify small molecule antagonists of the farnesoid-X-receptor (FXR) signaling pathway (AID 743217; active = well fitted inhibition curve with a large enough effect in the signal ratio in the repeat runs, not every such curve was filed as active; the % refers to the signal ratio; note: potency is the fitted concentration of half-maximal effect)
In short: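 Cells carrying a UAS-driven beta-lactamase reporter (GeneBLAzer FXR-UAS-bla HEK 293T) were plated and rested 5 h at 37 °C. Compounds in DMSO were added alongside chenodeoxycholic acid agonist at 50 uM final and left 16 h at 37 °C before FRET substrate readout.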

Measured: Potency

Chain of Bile acid receptor (Homo sapiens) (Q96RI1 whole entry, looked up): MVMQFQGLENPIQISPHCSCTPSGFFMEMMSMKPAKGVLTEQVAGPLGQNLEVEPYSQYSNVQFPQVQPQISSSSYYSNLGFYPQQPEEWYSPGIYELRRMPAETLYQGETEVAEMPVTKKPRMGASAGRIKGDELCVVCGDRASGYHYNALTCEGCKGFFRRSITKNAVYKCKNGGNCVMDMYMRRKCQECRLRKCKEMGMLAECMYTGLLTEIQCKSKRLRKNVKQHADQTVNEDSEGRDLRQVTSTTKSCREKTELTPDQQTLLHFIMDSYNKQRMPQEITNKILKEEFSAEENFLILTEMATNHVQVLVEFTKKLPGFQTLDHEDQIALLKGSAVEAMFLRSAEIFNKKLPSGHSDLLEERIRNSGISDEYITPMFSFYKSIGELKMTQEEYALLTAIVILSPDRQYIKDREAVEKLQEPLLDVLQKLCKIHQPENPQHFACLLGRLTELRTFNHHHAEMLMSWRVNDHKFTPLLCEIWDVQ
Chain of Peroxisome proliferator-activated receptor delta (Homo sapiens) (Q03181 whole entry, looked up): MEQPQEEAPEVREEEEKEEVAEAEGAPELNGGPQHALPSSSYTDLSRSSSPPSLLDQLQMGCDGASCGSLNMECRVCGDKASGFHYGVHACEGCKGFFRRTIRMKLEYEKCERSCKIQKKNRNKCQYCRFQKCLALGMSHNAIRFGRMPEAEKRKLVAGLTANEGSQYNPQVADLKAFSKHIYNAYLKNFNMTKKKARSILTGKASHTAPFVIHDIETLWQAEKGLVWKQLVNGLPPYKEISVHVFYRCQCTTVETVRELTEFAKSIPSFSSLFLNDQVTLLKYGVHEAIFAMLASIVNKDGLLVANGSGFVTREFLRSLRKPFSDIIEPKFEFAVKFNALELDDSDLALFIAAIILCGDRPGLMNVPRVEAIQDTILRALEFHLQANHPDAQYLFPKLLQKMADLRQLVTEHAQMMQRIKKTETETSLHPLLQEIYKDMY
Chain of Vitamin D3 receptor (Homo sapiens) (P11473 whole entry, looked up): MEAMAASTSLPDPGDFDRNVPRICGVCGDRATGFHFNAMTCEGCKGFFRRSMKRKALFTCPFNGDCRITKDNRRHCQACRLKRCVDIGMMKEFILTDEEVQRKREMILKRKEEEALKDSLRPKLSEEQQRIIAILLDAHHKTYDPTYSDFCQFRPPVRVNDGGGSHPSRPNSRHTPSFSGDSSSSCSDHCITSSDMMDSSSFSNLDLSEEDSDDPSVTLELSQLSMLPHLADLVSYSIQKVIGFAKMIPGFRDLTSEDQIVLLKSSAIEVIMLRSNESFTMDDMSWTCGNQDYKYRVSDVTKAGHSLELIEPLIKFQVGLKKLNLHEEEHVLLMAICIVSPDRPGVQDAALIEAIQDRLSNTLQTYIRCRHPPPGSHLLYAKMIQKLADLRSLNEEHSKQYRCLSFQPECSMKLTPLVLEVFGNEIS
Chain of Retinoic acid receptor RXR-alpha (Homo sapiens) (P19793 whole entry, looked up): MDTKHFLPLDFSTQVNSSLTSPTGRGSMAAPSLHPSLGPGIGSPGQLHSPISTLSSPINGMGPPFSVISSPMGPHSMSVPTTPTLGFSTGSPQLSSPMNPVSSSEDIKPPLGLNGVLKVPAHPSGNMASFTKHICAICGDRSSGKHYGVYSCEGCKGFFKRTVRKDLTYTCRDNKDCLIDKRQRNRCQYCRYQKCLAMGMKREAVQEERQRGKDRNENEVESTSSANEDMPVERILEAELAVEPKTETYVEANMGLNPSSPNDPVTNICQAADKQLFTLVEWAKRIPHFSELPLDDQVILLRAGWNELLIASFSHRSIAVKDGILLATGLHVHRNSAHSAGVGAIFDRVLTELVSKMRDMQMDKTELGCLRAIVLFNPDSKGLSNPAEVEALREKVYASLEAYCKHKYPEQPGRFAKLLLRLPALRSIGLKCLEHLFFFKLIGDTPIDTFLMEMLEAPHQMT

CCCN(CCC)c1c([N+](=O)[O-])cc(C(F)(F)F)c(N)c1[N+](=O)[O-]
active: [1] 19.4 µM | [2] 30.8 µM | [3] 38.8 µM | [4] 13.8 µM | [5] 21.8 µM | [6] 24.5 µM | [7] 43.5 µM | [8] 30.5 µM | [9] 21.6 µM | [10] 13.8 µM

Cc1cccc(CN2CCN(C(c3ccccc3)c3ccc(Cl)cc3)CC2)c1 (stereo not drawn)
active: [1] 26.6 µM | [3] 29.8 µM
not listed: [4] | [5] | [15] | [16] | [17] | [18] | [19]
inactive: all other assays above

CCOC(=O)O[C@H](C)OC(=O)c1ccc2c(c1)cc(C(=O)NC1CCN(C(C)C)CC1)n2Cc1cc(-c2ccc(Cl)s2)on1
active: [1] 8.14 µM | [2] 18.2 µM | [3] 16.2 µM | [13] 45.8 µM | [15] 16.2 µM | [6] 45.8 µM | [7] 45.8 µM | [8] 11.4 µM | [9] 4.54 µM | [10] 16.2 µM

CCCCCCCCNC(C)C(O)c1ccc(SC(C)C)cc1 (stereo not drawn)
active: [1] 9.44 µM | [2] 8.41 µM | [3] 18.8 µM | [13] 23.7 µM | [4] 13.3 µM | [5] 9.52 µM | [6] 13.4 µM | [7] 19 µM | [8] 18.8 µM | [9] 23.7 µM | [10] 16.9 µM

O=C1C=CC(=O)N1c1ccc(Cc2ccc(N3C(=O)C=CC3=O)cc2)cc1
active: [1] 38.9 µM | [2] 34.7 µM | [4] 17.4 µM | [6] 24.5 µM | [7] 34.7 µM | [8] 15.4 µM | [9] 8.63 µM | [10] 24.5 µM
inactive: [11]

CCc1cc(Cc2cc(CC)cc(C(C)(C)C)c2O)c(O)c(C(C)(C)C)c1
active: [1] 7.76 µM | [2] 6.92 µM | [3] 11 µM | [13] 11 µM | [15] 17.4 µM | [4] 6.17 µM | [5] 4.36 µM | [6] 15.5 µM | [7] 21.9 µM | [8] 27.3 µM | [9] 19.3 µM | [10] 11 µM

Cc1ccc2oc(CN(Cc3ccccc3)C(=O)Nc3c(F)cc(F)cc3F)c(-c3ccc(Cl)cc3)c2c1
active: [9] 14.9 µM
not listed: [11] | [12] | [14] | [18] | [19]
inactive: all other assays above

O=C(OCC(COC(=O)c1ccccc1)(COC(=O)c1ccccc1)COC(=O)c1ccccc1)c1ccccc1
not listed: [5] | [11] | [12] | [14] | [16] | [19]
inactive: all other assays above

CCCCC(CC)CN=C(N)NC(N)=NCCCCCCN=C(N)NC(N)=NCC(CC)CCCC (stereo not drawn)
active: [1] 6.68 µM | [2] 8.41 µM | [3] 13.3 µM | [13] 21.1 µM | [4] 23.7 µM | [5] 7.56 µM | [6] 19 µM | [7] 16.9 µM | [8] 26.6 µM | [9] 26.6 µM | [10] 10.7 µM

CCCCCCCCCCCC[N+](C)(C)CCCCCCCCCCCC
active: [1] 17.4 µM | [2] 13.8 µM | [19] 49 µM | [3] 27.5 µM | [5] 24.5 µM | [6] 21.9 µM | [7] 43.6 µM | [8] 27.3 µM | [9] 19.3 µM | [10] 30.9 µM

Cc1cc(O)c(C(C)(C)C)cc1Sc1cc(C(C)(C)C)c(O)cc1C
active: [1] 3.88 µM | [2] 3.46 µM | [3] 8.69 µM | [13] 9.75 µM | [4] 4.36 µM | [5] 7.75 µM | [6] 17.3 µM | [7] 21.8 µM | [8] 8.62 µM | [9] 2.73 µM | [10] 12.3 µM

O=C(O)c1cc(O)c2c(c1)C(=O)c1cccc(O)c1C2=O
inactive: [1] | [11] | [12] | [13] | [4] | [6] | [7] | [8] | [9] | [10]

Cc1nc(-c2ccc3c(c2)CCN(CCC2CCC(NC(=O)/C=C/c4ccc(F)cc4)CC2)CC3)no1 (stereo not drawn)
active: [11] 21.9 µM | [8] 15.4 µM | [9] 1.94 µM
inactive: [1] | [2] | [19] | [3] | [13] | [5] | [6] | [7] | [10]

COC(=O)C1=C(C)NC(C)=C(C(=O)OCCc2ccc(N3CCN(C(c4ccccc4)c4ccccc4)CC3)cc2)C1c1cccc([N+](=O)[O-])c1 (stereo not drawn)
not listed: [12] | [14] | [15] | [16] | [17] | [19]
inactive: all other assays above

CCCC(c1cc(C(C)(C)C)c(O)cc1C)c1cc(C(C)(C)C)c(O)cc1C
active: [1] 11.1 µM | [2] 19.7 µM | [3] 12.5 µM | [13] 19.7 µM | [4] 7.86 µM | [5] 14 µM | [6] 11.1 µM | [7] 22.1 µM | [8] 15.5 µM | [9] 13.9 µM | [10] 7 µM

CCCCCCC[N+](CC)(CC)CCCCc1ccc(Cl)cc1
not listed: [1] | [4] | [11] | [12] | [16] | [17] | [18] | [19]
inactive: all other assays above

N=C1N=C(N)c2ccccc21
active: [7] 21.9 µM | [8] 43.3 µM | [9] 48.6 µM
not listed: [1] | [11] | [12] | [14] | [16] | [19]
inactive: all other assays above
